Pf Dd2 inh: inhibitors of Plasmodium falciparum Dd2 growth; P. falciparum Dd2 growth, SYBR Green, 72 h; Potency, µM (series often up to 28.9 µM), for inactives: top-dose activity, negative = inhibition, actives largely listed as inhibitors; 120,000 tested, 4.3% active; AID 1347417; active = well fitted inhibition curve with a large enough effect;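 note: plate controls were DMSO vehicle for no effect and reference drug for full effect; nearly all actives have a fitted effect of over 65% in size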
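Infected erythrocytes (Dd2, 0.3% parasitemia, 2.5% hematocrit final) are added to compound in RPMI-1640/Albumax II medium, grown 72 h at 37C in low oxygen, then lysed with saponin/Triton-X containing SYBR Green and read by fluorescence.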
* marks the source's active call; other numbers are inactive results; i = inactive; [ ] = another dose, or the depositor's remark. This excerpt belongs to a sample that is enriched for hits. Potency is the fitted concentration of half-maximal effect.

SMILES | Pf Dd2 inh
O=C1Nc2ccc(-c3ccco3)cc2C(=O)N2CCN(C(=O)c3ccccc3)C[C@H]12 | -28.1%[44.1 µM]
CCNC(=O)N1CC2CC(C1)[C@H]1CCCC(=O)N1C2 (stereo partly specified) | -23.1%
CCOC(=O)c1oc2ccc(S(=O)(=O)NCC3Cn4cccc4C(=O)N3C)cc2c1C (stereo unspecified) | 12.6µM*
O=C(O)c1ccc(CC2CCN(C(=O)C3CC3)CC2)cc1 | -6.6%
O=C(C1CCCN1c1nc2ncccc2o1)N1CCOCC1 (stereo unspecified) | 21.8%[44.1 µM]
COCCN1C(=O)[C@@H]2C[C@@H](CN2Cc2ccccn2)Oc2ccccc21 | 10µM*
COc1ccc(Cn2c(CCC(=O)Nc3ccc(C)cc3)nc3cccnc32)cc1 | 10µM*
O=C(c1ccc(F)cc1)N1CCC(C(=O)O)(c2ccccc2)CC1 | 2.6%
Cc1ccccc1C(=O)N[C@H]1[C@H](O)[C@H](O)C[C@@H]1c1ccc(C(F)(F)F)cc1 | 3.55µM*
CCOC(=O)c1c(S(=O)(=O)N2CCC(C(=O)N3CCN(c4ccccc4F)CC3)CC2)c(C)n(C)c1C | i
O=C(CCc1ccnc(N2CCCC2)c1)N1CCN(c2cccc(Cl)c2)CC1 | 5.01µM*
COc1ccc(C(=O)N2CCC3(CC2)NC(=O)N(Cc2ccccc2)C3=O)cc1OC | i
COC(=O)c1sccc1S(=O)(=O)N(CC(=O)Nc1ccc(C)cc1)c1ccccc1 | -17.4%
CNC(=O)[C@@H](C1CCCCC1)N1CCC[C@H]1C(=O)N1CCOCC1 | -14.7%[44.1 µM]
Cc1cnc(C(=O)N2CCCN(C(=O)C3CC3)c3ccccc32)cn1 | -2.1%
COc1cc(-c2nc(-c3c(C)noc3C)cc3c2cc(C)n3C)ccn1 | -5.3%[44.1 µM]
CCOc1ccccc1NC(=O)c1c(NCc2sccc2C)sc2c1CCCCC2 | 12.6µM*
Cc1ccc(Nc2nc(C)c(NC(=O)c3ccc(C)cc3)c(Nc3ccc(C)cc3)n2)cc1 | 8.91µM*
COc1ccc(C(=O)N[C@@H]2CN(S(C)(=O)=O)C[C@H]2CN(C)C)cc1OC | 23.4%
CCCNC(=O)NCCn1c(C)cnc1-c1ccncc1 | 5.0%
COc1ccc(-n2nc3ccc(NC(=O)COc4ccc(C)c(C)c4)cc3n2)cc1 | 6.3%
COC[C@@H]1CN(C(=O)c2nn(C)c3ccccc23)C[C@H]1C(N)=O | -9.1%
CCOc1nccn2c(-c3ccc(CNC(=O)Cn4cnnn4)cc3)cnc12 | i
COc1ccc(C(=O)N2CCc3nc(C4CC4)nc(-c4ccc(Cl)cc4)c3CC2)cc1 | 10µM*
CCOC(=O)c1nc(Nc2ccccc2C)c2ccccc2n1 | 27.8%
SMILES | Pf Dd2 inh
CN1C(=O)Cc2cc(C(=O)N3CCN(c4ccccc4Cl)CC3)ccc21 | i
Cc1nc([C@@H]2CN(Cc3ccccc3)C[C@H]2C(N)=O)n[nH]1 | -2.2%
CC(=O)N1CCC2(CC1)CN(C(=O)c1ccc3[nH]ccc3c1)Cc1ccccc1O2 | 10µM*
COc1ccc(C(=O)CN2C(=O)N(c3cc(C)ccc3C)S(=O)(=O)c3ccccc32)cc1 | i
CN1[C@@H](CCC(=O)N2CCOCC2)CNC(=O)[C@H]2NCC[C@H]21 | -8.0%[44.1 µM]
O=C(c1ccc(F)cc1)N1CCC2(CC1)CC(Cc1ccccc1)=NO2 | -4.7%[44.1 µM]
CC(C)S(=O)(=O)N1CC(n2cc(C(=O)NCc3ccccc3)nn2)C1 | -26.8%
CCN1CCCC1Cn1ccnc1-c1cc2n(n1)CCCNC2 (stereo unspecified) | 3.6%
O=C(O)C1Cc2nc[nH]c2CN1C(=O)CCc1cn2ccccc2n1 (stereo unspecified) | 5.5%
CCCNC(=O)N(C1CCOCC1)C1CCN(C(=O)CCc2ccc(OC)cc2)CC1 | i
O=[S+]1([O-])NCC2(CCCN(Cc3ccc(F)cc3)C2)Oc2ncccc21 (stereo unspecified) | -26.7%
O=C(c1cccc(Cl)c1)N1CCC(N(Cc2ccccc2)C2CCOCC2)CC1 | 5.01µM*
CCCS(=O)(=O)c1ncc(Cl)c(C(=O)N(Cc2ccccc2)Cc2ccco2)n1 | 7.8%
Cc1cc(C)n(CCC(=O)NC2CCCN(c3cc(-c4ccc(Cl)cc4)[nH]n3)C2)n1 (stereo unspecified) | i
COCc1nc(C2CCN(C(=O)c3ccco3)C2)no1 (stereo unspecified) | -22.2%
COCCNc1ncnc2c1c(-c1ccccc1)cn2-c1cccc(Cl)c1 | 8.3%
COc1cc(NC(=O)C2CCc3sc(C(=O)N4CCOCC4)cc3C2)cc(OC)c1 (stereo unspecified) | i
CS(=O)(=O)N1CCN(C2CCNCC2)C(=O)C1 | 2.9%
O=C(Nc1ccc(Oc2ccccc2)cc1)O[C@@H]1CO[C@H]2[C@@H]1OC[C@@H]2NC(=S)Nc1cccc2ccccc12 | 12.6µM*
O=C(c1ccccc1)N1CCC(c2nc(C3CCOCC3)no2)CC1 | -1.6%
Cc1nc(-c2cn(C3CCCN(C(=O)c4ccccc4)C3)nn2)no1 (stereo unspecified) | -21.9%
CCOc1ccc(CNC(=O)C2CCN(Cc3cc4ccccc4n3Cc3ccccc3C)CC2)cc1 | i
CN(Cc1cccnc1)c1nc2c(c(=O)[nH]1)CCN(Cc1ccc3[nH]ccc3c1)CC2 | 40.3%[5.79 µM]
Cc1cc(C)cc(NC(=O)CSc2nc3c([nH]c4ccccc43)c(=O)n2-c2ccc(F)cc2)c1 | 10µM*
COC(=O)CNC(=O)c1nc(-c2ccc(Cl)cc2Cl)c2cnccn12 | -22.0%
SMILES | Pf Dd2 inh
COc1ccc(-c2ccc3ncc(Nc4cccnc4OC)n3n2)cc1OC | -6.4%[44.1 µM]
COCCn1c(=O)n([C@H]2CCCN(C(=O)C3CCCCC3)C2)c2ncccc21 | -12.0%
Cc1noc2ncnc(N3CCCC(C(=O)NCCC(C)C)C3)c12 (stereo unspecified) | -15.3%
Cc1nc(-c2ccccc2)n(Cc2cccc(C(F)(F)F)c2)c(=O)c1CCO | i
CCCCS(=O)(=O)N1CCC2(CCC(=O)N(Cc3ccccc3)C2)CC1 | -11.6%
COCC(=O)N1CC2(Cc3ccccc3N(C(C)=O)C2)C1 | 10.1%[44.1 µM]
N#Cc1ccc(S(=O)(=O)N2CCC3(CC2)CC(CC(=O)N2CCOCC2)CCO3)cc1 (stereo unspecified) | 87.3%
CC(C)(C)NC(=O)N[C@H](Cc1ccccc1)C(=O)N1CCOCCNC(=O)CC1 | 12.1%
COc1ccccc1Nc1cnc2ccc(-c3ccccc3OC)nn12 | -3.9%[44.1 µM]
COc1ccccc1C(=O)NCC1Cn2cccc2C(=O)N1CC(C)C (stereo unspecified) | -25.0%
O=C(Nc1cccc(C(F)(F)F)c1)c1cc2ccc3cccnc3c2[nH]1 | 29.8%
O=C1NCCCCCCN(Cc2ccncc2)[C@@H]2CN(C(=O)c3ccco3)CC[C@@H]12 | -7.0%
Cc1cnc(CC2CCN(C(=O)NC(C)(C)C)CC2)n1Cc1ccc(F)cc1 | i
CCn1nc(C2CCOCC2)nc1C1(c2ccccc2)CC1 | 4.8%
CNC(=O)CCn1ncc2cc(OCc3ccccc3-c3cccc(OC)c3)ccc21 | -4.5%[44.1 µM]
CCN1CCCC2(Cc3ccccc3CN(C(=O)c3ccccc3)C2)C1 (stereo unspecified) | 10µM*
COCCn1c(C)cnc1CCNC(=O)NCc1ccc(C)cc1 | i
